Source: PubChem BioAssay (Tox21)
Inconclusive results are not listed. Active and inactive are the calls of the source. Unless noted, calls follow the shape of the dose curve; as a rule, active = well fitted curve in the direction sought with a large enough effect in the repeat runs; inconclusive = weak or mixed curves; inactive = no such curve, though single readings can be large; an effect the other way counts as inactive or inconclusive.

Legend:
[1] = qHTS assay to identify small molecule agonists of the peroxisome proliferator-activated receptor delta (PPARd) signaling pathway - cell viability counter screen (AID 743211); also: nearly all actives have a fitted effect of over 55% in size
Procedure, shortened: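 PPARd-bla HEK293H cells (3000/well) were pre-incubated 5 h at 37 C, then exposed to compound for 17 h at 37 C. After 2 h with LiveBLAzer substrate, CellTiter-Glo was added to the same wells; luminescence read after 30 min at room temperature.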

[2] = target: Peroxisome proliferator-activated receptor delta (Homo sapiens) (UniProt Q03181); assay: qHTS assay to identify small molecule agonists of the peroxisome proliferator-activated receptor delta (PPARd) signaling pathway (AID 743212; calls by dose curve)
Sequence of Peroxisome proliferator-activated receptor delta (Homo sapiens) (Q03181 whole entry, looked up): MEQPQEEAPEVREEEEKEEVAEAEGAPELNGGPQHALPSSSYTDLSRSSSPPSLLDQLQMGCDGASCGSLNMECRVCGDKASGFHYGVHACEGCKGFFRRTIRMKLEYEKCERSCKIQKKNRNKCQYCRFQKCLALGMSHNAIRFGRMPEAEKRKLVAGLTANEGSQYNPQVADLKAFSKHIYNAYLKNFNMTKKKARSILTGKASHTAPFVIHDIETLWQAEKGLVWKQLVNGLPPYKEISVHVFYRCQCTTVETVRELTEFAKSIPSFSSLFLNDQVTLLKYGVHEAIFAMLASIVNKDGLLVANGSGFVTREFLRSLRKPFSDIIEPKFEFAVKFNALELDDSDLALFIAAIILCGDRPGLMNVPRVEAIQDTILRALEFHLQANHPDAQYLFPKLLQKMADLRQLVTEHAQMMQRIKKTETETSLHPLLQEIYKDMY
Procedure, shortened: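 Read-out: beta-lactamase FRET fluorescence after 2 h room-temperature incubation with LiveBLAzer B/G substrate. Cells were HEK293H carrying a UAS-bla reporter for PPARd, treated at 37 C with DMSO-dissolved compounds.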

[3] = qHTS assay to identify small molecule antagonists of the peroxisome proliferator-activated receptor delta (PPARd) signaling pathway - cell viability counter screen (AID 743213); also: nearly all actives have a fitted effect of over 50% in size
Procedure, shortened: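 HEK293H PPARd UAS-bla cells, 5 h pre-incubation, compound + L165041 300 nM final, 17 h 37 C; B/G FRET substrate 2 h RT; then CellTiter-Glo 30 min RT, luminescence.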

[4] = target: Peroxisome proliferator-activated receptor delta (Homo sapiens) (UniProt Q03181); assay: qHTS assay to identify small molecule antagonists of the peroxisome proliferator-activated receptor delta (PPARd) signaling pathway (AID 743215; active = well fitted inhibition curve with a large enough effect in the signal ratio in the repeat runs, not every such curve was filed as active; the % refers to the signal ratio;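 also: cells stimulated with agonist L165041 at 300 nM final during compound exposure; series mostly up to about 62 µM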)
Procedure, shortened: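 Here, a reporter line (HEK293H, beta-lactamase under a UAS) measures PPARd signaling. Compounds are tested against agonist L165041 at 300 nM final concentration over 17 h at 37 C, with fluorescence read after substrate.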

[5] = qHTS assay to identify small molecule agonists of the farnesoid-X-receptor (FXR) signaling pathway - cell viability counter screen (AID 743218); also: nearly all actives have a fitted effect of over 45% in size
Procedure, shortened: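 Quantitative HTS counter screen measuring ATP-based viability via CellTiter-Glo luminescence in HEK 293T cells carrying a UAS-driven beta-lactamase reporter, after 16 h compound exposure at 37 C.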

[6] = qHTS assay to identify small molecule antagonists of the farnesoid-X-receptor (FXR) signaling pathway - cell viability counter screen (AID 743221; active = well fitted cell-killing curve with a large enough effect in the repeat runs, not every such curve was filed as active; also: nearly all actives have a fitted effect of over 50% in size)
Procedure, shortened: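 GeneBLAzer FXR-UAS-bla HEK 293T cells, compound plus chenodeoxycholic acid (50 uM final), 16 h at 37 C. CellTiter-Glo added to the same wells after the beta-lactamase read; luminescence read after 30 min at room temperature as viability.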

[7] = target: Vitamin D3 receptor (Homo sapiens) (UniProt P11473); assay: qHTS assay to identify small molecule agonists of the vitamin D receptor (VDR) signaling pathway (AID 743222; calls by dose curve)
Sequence of Vitamin D3 receptor (Homo sapiens) (P11473 whole entry, looked up): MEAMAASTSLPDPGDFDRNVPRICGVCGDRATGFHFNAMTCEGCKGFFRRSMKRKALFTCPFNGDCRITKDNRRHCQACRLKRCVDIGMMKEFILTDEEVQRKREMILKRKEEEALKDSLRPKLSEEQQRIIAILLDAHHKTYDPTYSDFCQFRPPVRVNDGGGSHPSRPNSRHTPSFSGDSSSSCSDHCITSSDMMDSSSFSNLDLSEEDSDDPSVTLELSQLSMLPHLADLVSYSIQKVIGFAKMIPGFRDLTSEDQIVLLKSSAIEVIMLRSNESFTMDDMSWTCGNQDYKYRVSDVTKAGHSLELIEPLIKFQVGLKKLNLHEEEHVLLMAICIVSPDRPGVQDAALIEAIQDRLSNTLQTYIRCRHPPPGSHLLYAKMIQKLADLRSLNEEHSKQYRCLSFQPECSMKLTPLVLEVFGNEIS
Procedure, shortened: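 Tox21 cell reporter format: VDR-bla line, 16 h compound exposure in 5% CO2 at 37C, then fluorescence intensity after 2 h with LiveBLAzer B/G FRET substrate.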

[8] = target: Vitamin D3 receptor (Homo sapiens) (UniProt P11473); assay: qHTS assay to identify small molecule antagonists of the vitamin D receptor (VDR) signaling pathway (AID 743223; active = well fitted inhibition curve with a large enough effect in the signal ratio in the repeat runs, not every such curve was filed as active; the % refers to the signal ratio)
Procedure, shortened: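 VDR-bla cells were treated with compound plus 3 nM final 1alpha,25-dihydroxyvitamin D3 for 16 h at 37C. Beta-lactamase reporter read by B/G FRET substrate fluorescence after 2 h at room temperature. qHTS format.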

[9] = target: Bile acid receptor (Homo sapiens) (UniProt Q96RI1); assay: qHTS assay to identify small molecule antagonists of the farnesoid-X-receptor (FXR) signaling pathway (AID 743217; active = well fitted inhibition curve with a large enough effect in the signal ratio in the repeat runs, not every such curve was filed as active; the % refers to the signal ratio)
Sequence of Bile acid receptor (Homo sapiens) (Q96RI1 whole entry, looked up): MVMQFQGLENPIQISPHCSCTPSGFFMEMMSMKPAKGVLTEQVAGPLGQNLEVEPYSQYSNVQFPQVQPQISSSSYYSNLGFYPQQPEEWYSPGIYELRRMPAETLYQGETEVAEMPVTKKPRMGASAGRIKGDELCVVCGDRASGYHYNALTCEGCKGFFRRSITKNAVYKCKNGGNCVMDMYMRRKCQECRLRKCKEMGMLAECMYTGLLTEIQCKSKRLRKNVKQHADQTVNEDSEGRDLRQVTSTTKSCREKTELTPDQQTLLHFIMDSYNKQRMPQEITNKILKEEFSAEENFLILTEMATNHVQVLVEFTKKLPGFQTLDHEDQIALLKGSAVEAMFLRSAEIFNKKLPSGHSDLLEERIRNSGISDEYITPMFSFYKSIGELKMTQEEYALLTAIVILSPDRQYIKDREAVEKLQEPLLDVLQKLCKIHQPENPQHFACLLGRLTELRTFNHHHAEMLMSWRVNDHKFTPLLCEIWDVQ
Procedure, shortened: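 Test compounds are pin-transferred onto FXR-bla HEK 293T cells, then chenodeoxycholic acid is added at 50 uM final. After 16 h at 37 °C, LiveBLAzer B/G substrate is applied for 2 h at room temperature and fluorescence read.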

[10] = target: Bile acid receptor (Homo sapiens) (UniProt Q96RI1); assay: qHTS assay to identify small molecule agonists of the farnesoid-X-receptor (FXR) signaling pathway (AID 743220; active = well fitted activation curve with a large enough effect in the signal ratio in the repeat runs, not every such curve was filed as active; the % refers to the signal ratio)
Procedure, shortened: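 FXR-UAS-bla HEK 293T cells carrying a UAS-driven beta-lactamase reporter were plated for 5 h at 37C/5% CO2, then exposed to DMSO-dissolved Tox21 10K compounds for 16 h at 37C. A LiveBLAzer B/G FRET substrate was loaded for 2 h at room temperature before fluorescence reading.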

Measured: Potency

CC(O)CCO (configuration not stated)
not listed: [9] | [10]
inactive: all other assays above

CCN(CC)N=O
inactive: all assays above

CC(C)NC(C)C
not listed: [9] | [10]
inactive: all other assays above

Oc1ccc(-c2ccccc2)cc1
inactive: all assays above

ClC1C(Cl)C(Cl)C(Cl)C(Cl)C1Cl (configuration not stated)
not listed: [7] | [8]
inactive: all other assays above

CCCCCCCCOC(=O)c1ccccc1C(=O)OCCCCCCCC
inactive: all assays above

COP(=O)(OC)OC
inactive: all assays above

OCC(O)CO
inactive: all assays above

CC(C)N(C(=O)SCC(Cl)=C(Cl)Cl)C(C)C
inactive: all assays above

c1ccc(NNc2ccccc2)cc1
inactive: all assays above

N#CC(Br)Br
not listed: [7] | [8]
inactive: all other assays above

N[C@@H](Cc1ccc(N(CCCl)CCCl)cc1)C(=O)O
not listed: [7] | [8]
inactive: all other assays above

Cc1ccc2c(c1N)C(=O)c1ccccc1C2=O
not listed: [7] | [8] | [9]
inactive: all other assays above

C1=Cc2cccc3cccc1c23
not listed: [9] | [10]
inactive: all other assays above

Nc1ccc(Cl)c(Cl)c1
not listed: [9] | [10]
inactive: all other assays above

c1ccc(P(c2ccccc2)c2ccccc2)cc1
not listed: [9] | [10]
inactive: all other assays above

Clc1nc(Cl)nc(Cl)n1
not listed: [9] | [10]
inactive: all other assays above

C=CCN(CC=C)C(=O)C(Cl)Cl
not listed: [9] | [10]
inactive: all other assays above

Cc1c(COC(=O)[C@@H]2[C@H](/C=C(\Cl)C(F)(F)F)C2(C)C)cccc1-c1ccccc1
not listed: [4] | [9]
inactive: all other assays above

CCN(CC)C(=O)/C(Cl)=C(\C)OP(=O)(OC)OC
not listed: [9] | [10]
inactive: all other assays above

CCOP(=S)(OCC)O/N=C(\C#N)c1ccccc1
not listed: [3]
inactive: all other assays above

CNC(=O)N(C)c1nnc(C(C)(C)C)s1
not listed: [9] | [10]
inactive: all other assays above

CCOc1cc(Oc2ccc(C(F)(F)F)cc2Cl)ccc1[N+](=O)[O-]
inactive: [1] | [2] | [3] | [9] | [10] | [6]

CCCCCc1cc(O)cc(O)c1
not listed: [4]
inactive: all other assays above

O=C(O)CC[N+](=O)[O-]
not listed: [7] | [9] | [10]
inactive: all other assays above
